From PubChem BioAssay
Rows were chosen to be rich in hits. Some 14% of all compounds tested hit in one or more screens of this group.
Pf growth 48h: P. falciparum growth inhibition at 48 hours (one generation); P. falciparum luciferase growth in erythrocytes, 48 h; Potency, µM (top dose mostly 28.7 µM), actives largely listed as inhibitors; 310,000 compounds, 5.9% hits; AID 504832
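First compound was added to culture medium, then infected red cells at 0.1% parasitemia and 2% hematocrit (final). After incubation at 37 C under 5% CO2, luciferase detection reagent was dispensed and light output recorded.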
HCMV inh: blocks human cytomegalovirus replication; HFF cells, HCMV-luciferase reporter, 72 h; stronger effect = lower value; activity change, negative = inhibition, % at 57.5 µM; 410,000 compounds, 4.5% hits; AID 1259415; in the data active = activity change below about -60%; inconclusive = no clear call, values can overlap the other calls; inactive = above about -39%
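Inhibition of viral replication was scored as loss of reporter luminescence in HFFs infected with HCMV-luciferase (MOI 1 PFU/cell) for 72 h; compounds tested at 2 doses, normalized to buffer and Salinomycin controls.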
Pf growth 96h: P. falciparum growth inhibition at 96 hour, primary screen for plastid delayed-death inhibitors. P. falciparum luciferase reporter growth, 96 h. Potency, µM (doses to about 28.7 µM), actives largely listed as inhibitors. 320,000 compounds, 6.9% hits. AID 504834
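Cell-based qHTS: luciferase-tagged P. falciparum in erythrocytes (2% hematocrit, 0.05% parasitemia final) incubated with compounds for 96 hours, 37 C, 5% CO2; luciferase detection reagent then added and luminescence measured.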
FBPA Giardia inh: blocks Giardia fructose-bisphosphate aldolase activity | A8B2U2 | purified Giardia FBPA | Potency, µM (titrated, usually from 59.6 µM), hits mostly inhibitors | 290,000 compounds, 0.71% hits | AID 2451; note: nearly all actives have a fitted effect of over 55% in size
Target sequence (A8B2U2 whole entry, looked up): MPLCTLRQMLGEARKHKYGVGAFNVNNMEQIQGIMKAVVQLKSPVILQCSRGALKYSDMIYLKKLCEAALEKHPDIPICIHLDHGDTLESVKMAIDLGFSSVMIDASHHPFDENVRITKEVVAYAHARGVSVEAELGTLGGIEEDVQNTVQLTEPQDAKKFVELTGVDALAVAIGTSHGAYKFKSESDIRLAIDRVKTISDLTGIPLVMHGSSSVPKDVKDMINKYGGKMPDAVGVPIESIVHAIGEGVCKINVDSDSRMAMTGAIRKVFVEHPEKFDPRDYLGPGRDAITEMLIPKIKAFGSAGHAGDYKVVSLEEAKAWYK
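40 nM FBPA preincubated 10 min at RT with compound (up to 57.5 uM final), then substrate plus GAPDH/TPI/NAD/arsenate coupling and diaphorase/resazurin added. Fluorescence read after 20 min at RT, 525/598 nm.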
Sm TGR inh: inhibitors of Schistosoma mansoni thioredoxin glutathione reductase. Q962Y6. purified TGR, DTNB reduction, TNB absorbance 405 nm. Potency, µM (doses to about 114 µM), most hits filed as inhibitors. 360,000 compounds, 3% hits; note: nearly all actives have a fitted effect of over 60% in size
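First, TGR (20 nM dispensed) and NADPH were mixed with compound. Second, a 15 min room-temperature incubation followed. Third, further NADPH and then DTNB were added to start the reaction. Finally, TNB absorbance was monitored kinetically.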
Hits are given with their value; – = inactive; ? = inconclusive; · = no result given; + = active, no number. Unless noted, calls come from the whole dose curve; as a rule, active = well fitted curve in the direction sought with a large enough effect; inconclusive = small, poorly fitted or top-dose-only effect, or another doubt; inactive = no such curve, though single readings can be large; an effect the other way counts as inactive or inconclusive.

SMILES	Pf growth 48h	HCMV inh	Pf growth 96h	FBPA Giardia inh	Sm TGR inh
O=C(Nc1nnc(C2CC2)s1)C1Cc2ccccc2CN1C(=O)c1ccco1 (centres undefined)	–	–	?	–	12.6µM
Cc1cc(S(=O)(=O)Nc2ccc(C(=O)NCC3(N(C)C)CCCCC3)cc2)ccc1F	?	–	10µM	·	–
COCCNC(=O)C(NC(=O)C1CCC(C)CC1)C(C)C (centres undefined)	–	–	–	–	–
CCN(CC(=O)Nc1ccc(NC(C)=O)cc1)C(=O)Cc1ccc(S(=O)(=O)N2CCOCC2)s1	–	–	–	·	–
CC1CCCCN1CCNC(=O)c1ccc2c(c1)N(Cc1ccccc1)C(=O)c1ccccc1S2(=O)=O (centres undefined)	5.2µM	–	?	·	–
CC(=O)N1c2ccc(S(=O)(=O)N3c4ccccc4CC3C)cc2CC1C (centres undefined)	?	–	–	–	–
O=C(N/N=C/c1ccc([N+](=O)[O-])o1)c1cc(-c2ccncc2)nc2ccccc12	?	-67	0.93µM	–	–
Cc1ccc(C(=O)NCCNC(=O)COc2ccc(C)c(C)c2)cn1	–	–	–	–	–
CC(C)(C)n1ncc2c(=O)n(CC(=O)OCc3ccccc3)cnc21	–	?	–	–	–
CCOC(=O)c1c(C)[nH]c(C(=O)CN2C(=O)NC(C)(c3ccc4ccccc4c3)C2=O)c1C (centres undefined)	?	–	5.2µM	–	–
CC(C)c1cccc(C(C)C)c1NC(=O)c1ccc(-c2cc(Cl)ccc2Cl)o1	·	–	·	·	·
Cc1ccc(-n2nc3c(N4CCC(C(=O)N5CCC(C)CC5)CC4)nnc(C)c3c2C)cc1	·	–	·	·	–
O=C(NCc1ccc(Cl)cc1)C(=O)NCC(c1cccnc1)N1CCN(c2ccccc2)CC1 (centres undefined)	·	?	·	·	–
COc1ccc(CNC(=O)C(c2ccc(C)o2)N(Cc2cccs2)C(=O)Cc2cccs2)cc1 (centres undefined)	14.7µM	–	–	?	?
COCCNC(=O)c1ccc(CS(=O)(=O)c2c(Cl)cccc2Cl)o1	–	–	–	–	50.1µM
Cc1cc(CNC(=O)c2ccc3nc(Cc4ccccc4F)oc3c2)nn1C	–	–	2.1µM	·	–
CCn1c(SCC(=O)c2ccc3c(c2)OCCO3)nnc1-c1ccco1	–	–	–	?	22µM
CCOC(=O)C1=C(Nc2cccc(Cl)c2)OCC1=O	–	–	9.3µM	–	–
CC(Oc1ccc2c(-c3ccccc3)cc(=O)oc2c1)C(=O)N1CCC[C@@H]1C(N)=O (some centres undefined)	–	–	–	–	–
O=C(NCCc1ccccc1F)N[C@@H](Cc1ccccc1)C(=O)O	–	–	–	–	–
CC1=C(C(=O)Nc2ccccc2)C(c2ccccn2)n2nc(CCCO)nc2N1 (centres undefined)	–	–	–	–	–
CCOc1ccc(NC(=O)c2cc(S(=O)(=O)N3CCc4ccccc43)ccc2F)cc1	·	?	·	·	–
COc1ccc(CC(=O)Nc2ccccc2C(=O)NCCc2ccccc2)cc1	?	–	12µM	–	–
COC(=O)c1c(NC(=O)C2CC(=O)NN2Cc2ccccc2)sc(C)c1C (centres undefined)	?	–	?	–	–
CCN(CC)S(=O)(=O)c1ccc2[nH]cc(C(=O)NCCN3CCCCC3C)c(=O)c2c1 (centres undefined)	4.15µM	–	·	–	–
SMILES	Pf growth 48h	HCMV inh	Pf growth 96h	FBPA Giardia inh	Sm TGR inh
Cc1nc2c(c(=O)n1CCC1=CCCCC1)c1nc3ccccc3nc1n2/N=C/c1ccco1	10.4µM	–	9.28µM	–	11.2µM
Cc1ccc(N2CCN(C(=O)N3CCOCC3)CC2)c(C)c1	–	–	?	–	–
CC(C)(C)C(=O)Nc1ccccc1N1CCN(C(=O)c2ccc(Cl)cc2)CC1	10µM	–	?	–	–
Cc1ccc2oc(Nc3nc(-c4ccccc4)cc(=O)[nH]3)nc2c1	?	-101.1	0.828µM	–	–
O=C(Nc1ccn(CCCNCc2ccc3c(c2)OCO3)c(=O)n1)OCc1ccccc1	·	–	·	·	·
COc1cccc(C=NC=Nc2cccc(OC)c2)c1	·	·	·	–	·
Cc1ccc(C(=O)N2CCN(Cc3ccccc3)CC2)o1	?	–	?	–	–
Cc1ccccc1S(=O)(=O)N1C(c2ccc(Cl)cc2)CC=C(C(=O)O)C1c1cccc(Cl)c1 (centres undefined)	·	–	·	·	·
COc1ccc(NC(=O)c2cccc(N3C(=O)C4C5C=CC(C5)C4C3=O)c2)cc1 (centres undefined)	–	–	–	–	–
Cn1c(CN2CCCCC2)nc2cc(NC(=O)c3ccccc3Cl)ccc21	?	?	–	–	–
O=c1[nH]c2cc3c(cc2cc1CN(Cc1ccccc1)Cc1nnnn1Cc1ccco1)OCCO3	?	–	·	?	8.91µM
CC(=O)Nc1ccc(S(=O)(=O)N2CCC(C(=O)c3ccc(Cl)cc3)CC2)cc1	–	-62.7	–	–	–
CCOC(=O)CC(C(=O)OCC)C1CCCCC1=O (centres undefined)	·	·	·	–	·
Cc1ccc(OC2CCN(C(=O)[C@H]3O[C@@H](n4ccc(N)nc4=O)[C@H](O)[C@@H]3O)CC2)cc1	·	–	·	·	·
Cc1[nH]c(=O)[nH]c(=O)c1S(=O)(=O)N1CCCC(C(=O)N2CCN(c3cccc(C(F)(F)F)c3)CC2)C1 (centres undefined)	–	–	–	–	–
CC1(CCC(=O)N2CCCC(Nc3ccc(F)cc3)C2)CC1 (centres undefined)	–	–	?	·	–
COc1ccccc1NC(=O)N(Cc1ccco1)Cc1cc2cccc(C)c2[nH]c1=O	?	–	13µM	–	–
COCc1ccc(CN2CCc3c([nH]c4ccccc34)C2CC(C)C)o1 (centres undefined)	?	–	6.57µM	–	35.5µM
NC(=O)C1CCCN(Cc2ccc3ccccc3c2)C1 (centres undefined)	?	–	2.6µM	–	–
Cc1nc(N)nc(N)c1CCCc1ccc(Cl)c(Cl)c1	·	-87	·	·	·
O=C(Cc1ccc(Cl)cc1)NNC(=S)NC(=O)c1cccnc1	–	–	4.15µM	–	·
CN(C)c1ccc(-c2nn3c(-c4ccccc4Cl)nnc3s2)cc1	?	-74.3	·	–	–
O=S(=O)(O)NC1CCCCC1	?	–	–	·	·
COc1cc(CN(C)Cc2ccccc2)cc(OC)c1O	–	–	·	?	11µM
C[C@H](CO)N1C[C@H](C)[C@@H](CN(C)C(=O)Nc2cccc(Oc3ccccn3)c2)OCc2cn(nn2)CCCC1=O	·	–	·	·	·
COc1cccc2c1NC1(C)c3cc4c(cc3-n3nncc3CN1C2=O)OCO4 (centres undefined)	·	–	·	·	·
Nc1nccc(SCc2ccccc2)n1	·	–	·	·	·
O=C(NCC(c1cccs1)S(=O)(=O)c1cccs1)c1ccc(Cl)cc1 (centres undefined)	·	–	·	·	25.1µM
CCCCNC(=O)CSc1nc2ccccc2c(=O)n1C1CCCC1	13.1µM	–	–	–	–
